Source: PubChem BioAssay AID1578 (Sanford-Burnham Center for Chemical Genomics, 2009)
The campaign covered roughly 290,000 compounds. About 3,000 (1%) were called active. For the sample, actives were picked, then their nearest neighbours and some compounds at random. A number with no mark means an inactive call. Cut-off read from the data, not from the text of the source: active = inhibition mostly above about 36% (no sharp cut-off); inactive = mostly below about 34%.

assay: NOD1 signaling inhibitors, primary screen, cell-based, luminescence, uHTS (AID 1578); conditions: NOD1-driven NF-kB luciferase reporter cells, at 4 µM, stronger effect = higher value;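 note: HEK-293T reporter cells stimulated with the NOD1 agonist gamma-tri-DAP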

| Structure (SMILES) | inhibition |
| --- | --- |
| CC(=O)c1cccc(NC(=O)Nc2ccc3c(c2)OCO3)c1 | -20.8% |
| COc1ccc(NC(=O)CSc2nc(N)c(NC(=O)c3cccs3)c(=O)[nH]2)cc1 | -4.6% |
| O=S(=O)(NC1CC1)c1cccc(S(=O)(=O)N2CCCC2)c1 | -9.9% |
| Cn1cc(Br)c(C(=O)n2cc(Br)cn2)n1 | -7.4% |
| CCN1CCCC1CNC(=O)c1ccc(CS(=O)(=O)c2ccccc2C)o1 (configuration not stated) | 4.8% |
| CCCCC(=O)Nc1cc(OCC)c(NC(=S)NC)cc1OCC | -5.5% |
| Cc1ccc(C(C)C)c(OC/C(O)=C(\C#N)c2nc3ccccc3[nH]2)c1 | 36.3% (active) |
| O=C1C(=C2SCCCS2)CC/C1=C\c1ccc(F)cc1 | 76.9% (active) |
| CC(=O)N1CCN=C1SCc1ccccc1Cl | 1.2% |
| COc1ccc(C(=O)NCCN2CCOCC2)c(OC)c1OC | 4.8% |
| Cc1[nH]c(=S)[nH]c(=O)c1CCCO | -25.6% |
| CCOc1ccc(N2CC(C(=O)Nc3nnc(C4CCCCC4)s3)CC2=O)cc1 (configuration not stated) | -28.2% |
| c1ccc(-c2nn3c(-c4ccccc4)nnc3s2)cc1 | -69.4% |
| COC(=O)C1(C)NC(c2ccccc2C)C2C(=O)N(c3ccc(F)cc3)C(=O)C21 (configuration not stated) | -24.2% |
| COc1ccc(-c2ccc(SC)nn2)cc1 | -8.7% |
| C/C(=N\N=C(/N)SC1CC(=O)N(c2ccc(Cl)cc2)C1=O)c1cccs1 (configuration not stated) | -4.8% |
| COc1ccc(C(=O)Nc2ccc3c(c2)CCCN3C(=O)c2cccs2)c(OC)c1 | 21.1% |
| Cc1ccc(S(=O)(=O)NCCC(=O)O)cc1 | -3.1% |
| O=C(C1=C(c2ccccc2)C(=O)c2ccccc2C1=O)c1ccccc1 | 1.2% |
| Fc1ccc(-c2nc3nc4ccccc4nc3n2Cc2ccco2)cc1 | -13.7% |
| Brc1cccc(CN2CCCCCC2)c1 | -23% |
| CC(NC(=O)CCl)c1ccc(Cl)c(Cl)c1 (configuration not stated) | 93.1% (active) |
| O=C(Nc1cc(Sc2ccccn2)cc([N+](=O)[O-])c1)c1ccc([N+](=O)[O-])cc1 | 45.6% |
| COc1ccc(C(C)NC(=S)NCc2ccc(F)cc2)cc1 (configuration not stated) | 55.1% (active) |
| COc1ccc(NC(=O)Cn2ncn3nc(-c4ccc(OC)cc4)cc3c2=O)cc1 | -72% |
| CC(C)[C@H](NC(=O)N1CCn2c1nc1ccccc12)C(=O)N[C@@H](C(=O)O)c1ccccc1 | 1.1% |
| Fc1ccccc1Cc1nnc2n1N=C(c1ccc(Cl)cc1)CS2 | -16% |
